In publication PMC7862700, “An all-to-all approach to the identification of sequence-specific readers for epigenetic DNA modifications on cytosine” one finds binding signal data, which are given here for one sequence.

Common to all, as to assay: DAPPL (digital affinity profiling via proximity ligation, sequencing); 10 mM Tris-HCl pH 7.5, 50 mM NaCl, 1 mM DTT, 4% glycerol, room temperature, 30 min; GST-TFs on glutathione beads, 16-mer random dsDNA library, 0.1% formaldehyde crosslink after washing; high values mean tight binding
Common to all, as to conditions: protein: recombinant; tags: N-terminal GST; dsDNA, one strand shown

The target of one assay is T1, ELK1 (Homo sapiens, UniProt P19419 1-428).
T1 sequence: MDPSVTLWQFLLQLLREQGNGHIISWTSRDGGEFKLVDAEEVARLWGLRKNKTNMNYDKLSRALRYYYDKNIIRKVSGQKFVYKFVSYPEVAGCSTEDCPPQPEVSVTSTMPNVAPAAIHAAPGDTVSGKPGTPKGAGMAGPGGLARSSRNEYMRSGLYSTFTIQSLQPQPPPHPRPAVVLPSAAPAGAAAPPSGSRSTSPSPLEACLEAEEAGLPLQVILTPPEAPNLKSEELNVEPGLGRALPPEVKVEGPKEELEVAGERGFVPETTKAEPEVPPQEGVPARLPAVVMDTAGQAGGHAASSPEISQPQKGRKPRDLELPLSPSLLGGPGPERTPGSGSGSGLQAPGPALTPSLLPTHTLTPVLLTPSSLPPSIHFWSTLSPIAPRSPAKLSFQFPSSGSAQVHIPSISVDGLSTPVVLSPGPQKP
A digest of the protocol: (§1)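 The binding signal reported is, for every hexamer, its read frequency for a factor over its read frequency for the tag-only sample. Reads came from pools of yeast-expressed, GST-fused human transcription factors on glutathione beads, barcoded with DNA and mixed with that sample, which were incubated with 200 nmole of a random double-stranded 16-mer DNA library in Tris/NaCl/DTT/glycerol buffer at room temperature for 30 min. After washing, the pools were crosslinked with 0.1% formaldehyde, proximity-ligated with BsaI/T4 ligase for 1 h at 37 °C, PCR-amplified and sequenced on an Illumina NextSeq500.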

The target in another assay is T2, ERG (Homo sapiens, UniProt P11308 1-479).
T2 sequence: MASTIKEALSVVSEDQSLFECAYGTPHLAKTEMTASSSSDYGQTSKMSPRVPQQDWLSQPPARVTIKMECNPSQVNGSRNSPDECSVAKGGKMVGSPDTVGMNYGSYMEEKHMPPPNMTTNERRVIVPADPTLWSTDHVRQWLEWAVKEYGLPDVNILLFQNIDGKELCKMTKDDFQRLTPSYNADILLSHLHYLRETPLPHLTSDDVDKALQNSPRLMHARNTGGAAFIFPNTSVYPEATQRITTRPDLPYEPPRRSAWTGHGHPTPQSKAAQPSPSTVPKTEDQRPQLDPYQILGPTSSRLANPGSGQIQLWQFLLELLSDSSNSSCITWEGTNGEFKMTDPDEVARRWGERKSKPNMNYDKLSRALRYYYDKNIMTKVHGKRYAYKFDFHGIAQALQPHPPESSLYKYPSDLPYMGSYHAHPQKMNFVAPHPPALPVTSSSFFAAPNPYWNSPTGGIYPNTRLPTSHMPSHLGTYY
The gist of the method:
as §1

The next assay concerns the target ELF1 (Homo sapiens, UniProt P32519 1-619). A digest of the protocol:
as §1

In a further assay the target is T3, EHF (Homo sapiens, UniProt Q9NZC4 1-300).
T3 sequence: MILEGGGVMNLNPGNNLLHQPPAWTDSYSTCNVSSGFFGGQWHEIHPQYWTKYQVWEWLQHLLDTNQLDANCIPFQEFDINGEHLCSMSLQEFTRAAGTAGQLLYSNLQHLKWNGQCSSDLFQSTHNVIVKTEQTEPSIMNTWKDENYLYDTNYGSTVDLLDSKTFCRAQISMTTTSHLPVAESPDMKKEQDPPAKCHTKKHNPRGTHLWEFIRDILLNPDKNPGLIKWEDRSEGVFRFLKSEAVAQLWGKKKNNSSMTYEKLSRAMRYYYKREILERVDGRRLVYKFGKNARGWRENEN
A digest of the protocol: as §1

In the next assay the target is SPIB (Homo sapiens, UniProt Q01892 1-262). The gist of the method:
as §1

A further assay concerns the target T4, FEV (Homo sapiens, UniProt Q99581 1-238).
T4 sequence: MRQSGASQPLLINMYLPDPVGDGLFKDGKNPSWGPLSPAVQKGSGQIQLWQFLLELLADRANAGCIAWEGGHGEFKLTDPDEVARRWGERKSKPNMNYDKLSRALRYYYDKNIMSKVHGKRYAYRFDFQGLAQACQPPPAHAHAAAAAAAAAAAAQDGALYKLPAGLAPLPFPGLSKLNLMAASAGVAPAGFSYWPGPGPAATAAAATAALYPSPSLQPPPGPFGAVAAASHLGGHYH
A digest of the protocol: as §1

A further assay has as its target ETV5 (Homo sapiens, UniProt P41161 1-510). A digest of the protocol:
as §1

The next assay deals with ELF4 (Homo sapiens, UniProt Q99607 1-663). The gist of the method:
as §1

The target of a further assay is T5, ELK4 (Homo sapiens, UniProt P28324-2 1-405).
T5 sequence: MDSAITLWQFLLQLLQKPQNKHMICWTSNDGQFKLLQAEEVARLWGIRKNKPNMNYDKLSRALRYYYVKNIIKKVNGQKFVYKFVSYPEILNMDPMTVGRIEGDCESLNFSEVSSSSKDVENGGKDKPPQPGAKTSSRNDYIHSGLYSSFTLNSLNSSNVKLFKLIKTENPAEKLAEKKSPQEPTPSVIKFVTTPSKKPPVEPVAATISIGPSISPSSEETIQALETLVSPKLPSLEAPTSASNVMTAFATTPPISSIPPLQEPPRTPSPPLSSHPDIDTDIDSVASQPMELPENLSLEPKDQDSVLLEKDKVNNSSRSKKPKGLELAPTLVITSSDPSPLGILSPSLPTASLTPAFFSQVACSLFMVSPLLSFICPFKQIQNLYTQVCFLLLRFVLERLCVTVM
The gist of the method:
as §1

In the next assay the target is T6, ETV2 (Homo sapiens, UniProt O00321 1-342).
T6 sequence: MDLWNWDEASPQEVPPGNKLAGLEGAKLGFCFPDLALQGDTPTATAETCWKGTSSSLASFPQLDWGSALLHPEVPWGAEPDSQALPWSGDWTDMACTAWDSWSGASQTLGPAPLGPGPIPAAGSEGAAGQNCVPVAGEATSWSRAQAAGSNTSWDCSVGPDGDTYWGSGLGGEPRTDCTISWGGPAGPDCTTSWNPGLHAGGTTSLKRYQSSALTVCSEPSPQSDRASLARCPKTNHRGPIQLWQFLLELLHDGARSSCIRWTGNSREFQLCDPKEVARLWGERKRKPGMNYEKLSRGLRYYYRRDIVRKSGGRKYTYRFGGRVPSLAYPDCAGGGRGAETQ
A digest of the protocol:
as §1

In the next assay the target is T7, ELF3 (Homo sapiens, UniProt P78545 1-371).
T7 sequence: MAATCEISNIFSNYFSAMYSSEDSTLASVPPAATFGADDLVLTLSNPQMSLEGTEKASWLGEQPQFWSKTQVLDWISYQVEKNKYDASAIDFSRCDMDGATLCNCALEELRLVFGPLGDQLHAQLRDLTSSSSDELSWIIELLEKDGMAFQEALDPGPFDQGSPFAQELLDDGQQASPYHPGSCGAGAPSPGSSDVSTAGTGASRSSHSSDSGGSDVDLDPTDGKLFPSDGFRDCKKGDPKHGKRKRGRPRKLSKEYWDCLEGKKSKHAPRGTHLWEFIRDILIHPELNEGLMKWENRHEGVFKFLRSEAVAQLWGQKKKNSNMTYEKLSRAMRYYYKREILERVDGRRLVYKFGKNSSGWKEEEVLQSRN
The gist of the method:
as §1

Another assay deals with ETV1 (Homo sapiens, UniProt P50549 1-477). The gist of the method:
as §1

The target of a further assay is T8, ERF (Homo sapiens, UniProt P50548 1-548).
T8 sequence: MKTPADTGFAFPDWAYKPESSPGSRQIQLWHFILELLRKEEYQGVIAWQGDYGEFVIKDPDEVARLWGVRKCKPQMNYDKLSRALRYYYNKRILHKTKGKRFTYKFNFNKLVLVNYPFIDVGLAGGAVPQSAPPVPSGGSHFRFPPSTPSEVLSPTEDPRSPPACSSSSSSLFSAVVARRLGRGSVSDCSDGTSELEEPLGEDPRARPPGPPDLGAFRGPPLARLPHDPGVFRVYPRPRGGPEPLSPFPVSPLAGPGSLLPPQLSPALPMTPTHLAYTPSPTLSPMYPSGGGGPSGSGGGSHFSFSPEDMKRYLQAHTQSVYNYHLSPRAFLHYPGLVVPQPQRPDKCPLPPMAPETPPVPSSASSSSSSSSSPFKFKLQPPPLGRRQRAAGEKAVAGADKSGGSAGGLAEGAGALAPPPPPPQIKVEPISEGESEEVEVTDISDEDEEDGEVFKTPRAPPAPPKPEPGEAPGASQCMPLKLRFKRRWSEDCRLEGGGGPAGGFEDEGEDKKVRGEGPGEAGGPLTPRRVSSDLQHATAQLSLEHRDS
A digest of the protocol: as §1

Another assay addresses T9, ETV3L (Homo sapiens, UniProt Q6ZN32 1-361).
T9 sequence: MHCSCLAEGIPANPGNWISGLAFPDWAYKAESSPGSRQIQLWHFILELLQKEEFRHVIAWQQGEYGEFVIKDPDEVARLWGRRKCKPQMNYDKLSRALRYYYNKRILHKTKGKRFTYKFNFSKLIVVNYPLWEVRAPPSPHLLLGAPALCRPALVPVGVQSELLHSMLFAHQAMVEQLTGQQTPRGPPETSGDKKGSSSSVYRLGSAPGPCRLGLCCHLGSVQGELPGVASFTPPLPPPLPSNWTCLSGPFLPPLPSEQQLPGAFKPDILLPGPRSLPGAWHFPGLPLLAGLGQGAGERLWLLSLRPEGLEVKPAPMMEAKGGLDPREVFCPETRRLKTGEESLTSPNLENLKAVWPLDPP
The gist of the method: as §1

Another assay has as its target T10, ETS2 (Homo sapiens, UniProt P15036 1-469).
T10 sequence: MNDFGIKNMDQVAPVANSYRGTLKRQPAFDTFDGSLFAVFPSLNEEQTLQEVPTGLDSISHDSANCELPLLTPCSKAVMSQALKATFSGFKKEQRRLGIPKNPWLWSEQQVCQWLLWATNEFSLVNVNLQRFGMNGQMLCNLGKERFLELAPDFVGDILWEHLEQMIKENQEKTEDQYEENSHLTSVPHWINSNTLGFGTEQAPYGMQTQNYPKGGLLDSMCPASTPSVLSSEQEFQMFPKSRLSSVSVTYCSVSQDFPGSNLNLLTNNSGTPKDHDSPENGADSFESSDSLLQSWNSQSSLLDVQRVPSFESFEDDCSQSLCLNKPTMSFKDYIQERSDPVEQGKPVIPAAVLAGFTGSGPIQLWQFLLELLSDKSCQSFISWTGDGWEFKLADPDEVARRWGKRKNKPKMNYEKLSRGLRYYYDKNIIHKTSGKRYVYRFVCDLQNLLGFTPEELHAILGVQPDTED
The gist of the method:
as §1

Another assay addresses T11, SPDEF (Homo sapiens, UniProt O95238 1-335).
T11 sequence: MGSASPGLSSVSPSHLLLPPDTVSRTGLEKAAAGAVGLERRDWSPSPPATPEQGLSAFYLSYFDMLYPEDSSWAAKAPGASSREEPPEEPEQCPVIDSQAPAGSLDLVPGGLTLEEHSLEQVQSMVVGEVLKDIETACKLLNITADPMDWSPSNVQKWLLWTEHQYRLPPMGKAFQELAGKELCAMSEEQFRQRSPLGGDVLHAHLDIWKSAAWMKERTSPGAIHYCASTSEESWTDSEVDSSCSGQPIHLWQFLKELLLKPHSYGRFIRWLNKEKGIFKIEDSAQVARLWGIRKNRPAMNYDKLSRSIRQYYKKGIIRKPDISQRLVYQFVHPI
A digest of the protocol:
as §1

Another assay deals with T12, ETV7 (Homo sapiens, UniProt Q9Y603 1-341).
T12 sequence: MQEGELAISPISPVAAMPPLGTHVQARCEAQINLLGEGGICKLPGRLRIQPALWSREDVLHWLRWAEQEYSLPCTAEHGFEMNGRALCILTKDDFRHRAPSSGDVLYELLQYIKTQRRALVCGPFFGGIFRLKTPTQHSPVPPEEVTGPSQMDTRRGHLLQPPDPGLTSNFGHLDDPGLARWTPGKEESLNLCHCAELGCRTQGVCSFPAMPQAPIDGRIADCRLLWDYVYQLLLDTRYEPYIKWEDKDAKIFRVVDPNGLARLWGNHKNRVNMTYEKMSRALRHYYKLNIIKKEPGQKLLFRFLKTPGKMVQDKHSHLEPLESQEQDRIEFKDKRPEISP
The gist of the method: as §1

A further assay deals with T13, ETV3 (Homo sapiens, UniProt P41162-2 1-143).
T13 sequence: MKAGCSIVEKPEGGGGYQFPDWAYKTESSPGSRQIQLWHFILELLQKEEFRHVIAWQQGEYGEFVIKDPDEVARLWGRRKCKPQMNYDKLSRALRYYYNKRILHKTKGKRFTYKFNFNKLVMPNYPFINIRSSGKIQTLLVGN
The gist of the method: as §1

For a further assay, the target named is ETV6 (Homo sapiens, UniProt P41212 1-452). A digest of the protocol:
as §1

ETV5, sequence (P41161 whole entry): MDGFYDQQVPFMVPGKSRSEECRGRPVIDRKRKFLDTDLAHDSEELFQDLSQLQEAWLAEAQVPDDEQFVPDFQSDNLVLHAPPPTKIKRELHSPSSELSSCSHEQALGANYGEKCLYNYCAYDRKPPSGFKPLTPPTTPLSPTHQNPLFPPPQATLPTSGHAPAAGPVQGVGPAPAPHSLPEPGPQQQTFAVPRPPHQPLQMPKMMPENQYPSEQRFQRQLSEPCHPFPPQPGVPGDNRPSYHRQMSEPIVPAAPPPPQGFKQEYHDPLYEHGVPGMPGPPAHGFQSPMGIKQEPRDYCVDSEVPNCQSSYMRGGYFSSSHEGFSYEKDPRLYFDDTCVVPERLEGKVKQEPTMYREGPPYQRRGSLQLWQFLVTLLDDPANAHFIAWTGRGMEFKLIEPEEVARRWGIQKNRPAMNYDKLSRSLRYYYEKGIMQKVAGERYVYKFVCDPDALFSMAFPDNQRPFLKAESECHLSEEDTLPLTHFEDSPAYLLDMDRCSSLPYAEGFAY
ELF1, sequence (P32519 whole entry): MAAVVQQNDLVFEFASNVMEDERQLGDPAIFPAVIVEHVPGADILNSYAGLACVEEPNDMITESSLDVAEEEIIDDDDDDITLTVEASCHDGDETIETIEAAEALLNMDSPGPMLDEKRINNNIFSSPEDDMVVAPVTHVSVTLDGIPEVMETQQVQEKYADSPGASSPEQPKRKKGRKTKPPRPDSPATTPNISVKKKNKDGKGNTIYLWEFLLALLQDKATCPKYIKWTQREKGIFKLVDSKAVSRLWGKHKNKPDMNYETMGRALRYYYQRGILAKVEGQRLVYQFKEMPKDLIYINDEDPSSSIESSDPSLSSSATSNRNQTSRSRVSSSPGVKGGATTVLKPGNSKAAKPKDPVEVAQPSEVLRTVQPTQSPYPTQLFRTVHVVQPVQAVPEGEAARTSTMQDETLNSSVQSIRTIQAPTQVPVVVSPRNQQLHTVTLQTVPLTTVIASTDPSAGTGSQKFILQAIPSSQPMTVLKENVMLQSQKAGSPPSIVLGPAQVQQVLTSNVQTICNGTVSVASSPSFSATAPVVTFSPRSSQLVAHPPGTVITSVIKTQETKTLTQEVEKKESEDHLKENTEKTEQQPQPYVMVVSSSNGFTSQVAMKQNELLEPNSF
SPIB, sequence (Q01892 whole entry): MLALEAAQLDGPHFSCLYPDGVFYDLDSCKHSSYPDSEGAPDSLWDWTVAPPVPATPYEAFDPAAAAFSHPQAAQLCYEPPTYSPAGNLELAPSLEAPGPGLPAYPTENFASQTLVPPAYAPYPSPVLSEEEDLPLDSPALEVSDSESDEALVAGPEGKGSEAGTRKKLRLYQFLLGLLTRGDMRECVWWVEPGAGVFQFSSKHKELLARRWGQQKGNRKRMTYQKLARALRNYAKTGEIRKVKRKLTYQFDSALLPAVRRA
ELF4, sequence (Q99607 whole entry): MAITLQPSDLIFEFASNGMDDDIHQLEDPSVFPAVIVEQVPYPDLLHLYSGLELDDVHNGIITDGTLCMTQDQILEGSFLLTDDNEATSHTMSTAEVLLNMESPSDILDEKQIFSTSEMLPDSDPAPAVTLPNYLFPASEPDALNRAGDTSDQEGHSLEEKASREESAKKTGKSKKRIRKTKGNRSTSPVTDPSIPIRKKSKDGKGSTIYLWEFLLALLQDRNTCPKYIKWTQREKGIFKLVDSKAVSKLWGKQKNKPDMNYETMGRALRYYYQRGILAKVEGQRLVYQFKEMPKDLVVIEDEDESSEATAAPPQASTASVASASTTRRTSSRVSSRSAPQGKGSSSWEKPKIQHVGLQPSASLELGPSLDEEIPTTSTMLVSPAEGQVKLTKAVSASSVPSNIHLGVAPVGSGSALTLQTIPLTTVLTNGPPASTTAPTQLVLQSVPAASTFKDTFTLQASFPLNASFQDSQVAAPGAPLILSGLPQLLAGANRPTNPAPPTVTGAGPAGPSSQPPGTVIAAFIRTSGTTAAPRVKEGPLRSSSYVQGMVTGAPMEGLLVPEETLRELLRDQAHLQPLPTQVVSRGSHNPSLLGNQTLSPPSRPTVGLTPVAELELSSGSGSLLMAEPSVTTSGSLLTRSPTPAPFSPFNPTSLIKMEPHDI
ETV1, sequence (P50549 whole entry): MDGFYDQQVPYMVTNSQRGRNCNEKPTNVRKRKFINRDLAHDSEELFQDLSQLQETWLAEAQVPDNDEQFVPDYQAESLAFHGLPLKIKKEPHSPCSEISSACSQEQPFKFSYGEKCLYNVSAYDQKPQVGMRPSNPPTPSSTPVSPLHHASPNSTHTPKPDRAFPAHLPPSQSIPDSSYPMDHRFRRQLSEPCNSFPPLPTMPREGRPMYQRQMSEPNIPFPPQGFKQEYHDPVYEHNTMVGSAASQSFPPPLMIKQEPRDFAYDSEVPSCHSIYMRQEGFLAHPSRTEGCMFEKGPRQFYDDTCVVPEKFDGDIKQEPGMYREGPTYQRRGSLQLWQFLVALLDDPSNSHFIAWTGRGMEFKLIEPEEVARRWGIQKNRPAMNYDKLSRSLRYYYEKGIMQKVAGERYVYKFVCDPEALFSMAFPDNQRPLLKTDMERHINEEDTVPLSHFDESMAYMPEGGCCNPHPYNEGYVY
ETV6, sequence (P41212 whole entry): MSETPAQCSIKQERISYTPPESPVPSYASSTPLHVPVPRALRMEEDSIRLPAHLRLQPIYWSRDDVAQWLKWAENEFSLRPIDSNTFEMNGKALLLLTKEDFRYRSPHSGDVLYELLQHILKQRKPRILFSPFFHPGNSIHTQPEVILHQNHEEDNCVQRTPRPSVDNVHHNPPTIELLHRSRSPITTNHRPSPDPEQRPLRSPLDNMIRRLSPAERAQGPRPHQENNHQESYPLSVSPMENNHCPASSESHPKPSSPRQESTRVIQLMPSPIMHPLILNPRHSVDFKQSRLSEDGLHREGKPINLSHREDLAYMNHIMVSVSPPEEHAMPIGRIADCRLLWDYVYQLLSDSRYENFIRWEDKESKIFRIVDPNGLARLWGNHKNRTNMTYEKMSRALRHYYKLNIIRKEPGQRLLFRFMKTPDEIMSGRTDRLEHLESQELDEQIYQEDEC

For CCCCTA, the binding signal with ELK1 is 1.07 fold enrichment (6-mer frequency, TF over GST control); in the assay with ERG, 1.05 fold enrichment (6-mer frequency, TF over GST control); in the assay with ELF1 it was 1.18 fold enrichment (6-mer frequency, TF over GST control); with EHF, 1.17 fold enrichment (6-mer frequency, TF over GST control); with SPIB it was 1.08 fold enrichment (6-mer frequency, TF over GST control); with FEV, 1.13 fold enrichment (6-mer frequency, TF over GST control). Besides, the binding signal with ETV5 is 1.07 fold enrichment (6-mer frequency, TF over GST control); with ELF4 it was 1.2 fold enrichment (6-mer frequency, TF over GST control); in the assay with ELK4, 1.3 fold enrichment (6-mer frequency, TF over GST control); in the assay with ETV2, 1.06 fold enrichment (6-mer frequency, TF over GST control); in the assay with ELF3, 1.3 fold enrichment (6-mer frequency, TF over GST control); in the assay with ETV1, 1.07 fold enrichment (6-mer frequency, TF over GST control). The binding signal was 1.04 fold enrichment (6-mer frequency, TF over GST control) in the assay with ERF; 1.13 fold enrichment (6-mer frequency, TF over GST control) with ETV3L; 1.05 fold enrichment (6-mer frequency, TF over GST control) in the assay with ETS2; 1.07 fold enrichment (6-mer frequency, TF over GST control) with SPDEF; 1.06 fold enrichment (6-mer frequency, TF over GST control) with ETV7; 1.06 fold enrichment (6-mer frequency, TF over GST control) in the assay with ETV3. Besides, in the assay with ETV6, the binding signal is 1.22 fold enrichment (6-mer frequency, TF over GST control).
